AC50 and outcome data for five compounds are collected here from PubChem BioAssay (EPA / NIEHS).

Read-out in assay [1]: Pselectin, SELP (gene 6403)
Briefly: BSK_4H_Pselectin: BioMAP Diversity Plus: 4H Assay for Pselectin Biomarker Activity (AID 2283026). The settings on record: primary human endothelial cells (HUVEC); actives raise or lower the signal. The gist of the method: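 ELISA of surface P-selectin on HUVEC, 24 h after dosing, with parallel SRB staining (0.1% after 10% TCA fixation, 560 nm) for overt cytotoxicity. Activity fitted in both directions relative to DMSO.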

A short description of assay [2]: BSK_4H_SRB: Viability Assessment in the BioMAP Diversity Plus: 4H Assay (AID 2283027).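 Also: cells exposed to compound for 24 h before staining.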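 As to AC50: curves fitted both ways versus DMSO so AC50 may be loss or gain.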 Particulars: primary human endothelial cells (HUVEC). Put shortly: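 HUVEC, 24 h post-dose; 10% TCA fix, 0.1% SRB stain, A560 nm. Total protein = overt cytotoxicity, parallel to biomarker read. Bidirectional fit vs DMSO baseline.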
The nature of assay [3]: BSK_BE3C_SRB: Viability Assessment in the BioMAP Diversity Plus: BE3C Assay (AID 2283028).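 As to AC50: fitted both ways so AC50 may mark signal gain or loss versus DMSO.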 Particulars: primary human bronchial epithelial cells. The gist of the method: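 Cells (human bronchial epithelial, primary) are treated with chemicals, and after 24 h the parallel cultures are fixed in 10% TCA. These are then stained with 0.1% SRB and read at 560 nm. Gain or loss of signal is fitted relative to DMSO.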

Read-out in assay [4]: Thrombomodulin, THBD (gene 7056)
Briefly: BSK_3C_Thrombomodulin: BioMAP Diversity Plus: 3C Assay for Thrombomodulin Biomarker Activity (AID 2283029). The settings on record: primary human endothelial cells (HUVEC); actives raise or lower the signal. Put shortly: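 ELISA measurement of thrombomodulin on HUVEC surface 24 h after chemical dosing; activity fitted in both directions relative to DMSO vehicle.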

Read-out in assay [5]: Urokinase-type plasminogen activator receptor (uPAR), PLAUR (gene 5329)
Briefly: BSK_4H_uPAR: BioMAP Diversity Plus: 4H Assay for Urokinase-type plasminogen activator receptor (uPAR) Biomarker Activity (AID 2283030). The settings on record: primary human endothelial cells (HUVEC); actives raise or lower the signal. Put shortly:
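Cell-surface uPAR ELISA signal, measured 24 h after dosing human umbilical vein endothelial cells, was analyzed with bidirectional fitting relative to DMSO. Parallel SRB staining of total protein tracked overt cytotoxicity.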

Read-out in assay [6]: Vascular endothelial growth factor receptor 2 (Homo sapiens) (UniProt P35968)
Briefly: BSK_4H_VEGFRII: BioMAP Diversity Plus: 4H Assay for Vascular endothelial growth factor receptor 2 (VEGFR2) Biomarker Activity (AID 2283031).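 As to AC50: cell-surface VEGFR2 protein level quantified by ELISA.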 Particulars: primary human endothelial cells (HUVEC); actives raise or lower the signal. Put shortly:
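ELISA read-out of VEGFRII in primary human umbilical vein endothelium, taken 24 h after chemical treatment. Responses are expressed relative to DMSO, with bidirectional fitting.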

Read-out in assay [7]: Vascular cell adhesion molecule 1 (VCAM1), VCAM1 (gene 7412)
Briefly: BSK_4H_VCAM1: BioMAP Diversity Plus: 4H Assay for Vascular cell adhesion molecule 1 (VCAM1) Biomarker Activity (AID 2283033).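 As to outcome: cell-surface VCAM-1 protein measured by ELISA.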 The settings on record: primary human endothelial cells (HUVEC); actives raise or lower the signal. Put shortly:
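VCAM-1 ELISA read 24 h after chemical dosing of HUVEC in the BioMAP 4H system, with gain or loss of signal fitted relative to DMSO. Parallel SRB staining (560 nm) checked overt cytotoxicity.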

Read-out in assay [8]: Interferon-gamma inducible Protein 10 (IP10), CXCL10 (gene 3627)
Briefly: BSK_BE3C_IP10: BioMAP Diversity Plus: BE3C Assay for Interferon-gamma inducible Protein 10 (IP10) Biomarker Activity (AID 2283034). The settings on record: primary human bronchial epithelial cells; actives raise or lower the signal. The gist of the method:
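IP-10 quantified by ELISA in human primary bronchial epithelial cell cultures at 24 hours post-dosing. Gain or loss of signal fitted relative to DMSO; parallel SRB staining assessed overt cytotoxicity.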

Read-out in assay [9]: Monokine induced gamma interferon (MIG), CXCL9 (gene 4283)
Briefly: BSK_BE3C_MIG: BioMAP Diversity Plus: BE3C Assay for Monokine induced gamma interferon (MIG) Biomarker Activity (AID 2283035). Particulars: primary human bronchial epithelial cells; actives raise or lower the signal. The gist of the method:
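Dose cells (human primary bronchial epithelial), incubate 24 h, quantify MIG by ELISA, then fit concentration–response in both directions relative to DMSO control.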

Read-out in assay [10]: Plasminogen activator inhibitor-1 (PAI1), SERPINE1 (gene 5054)
Briefly: BSK_BE3C_PAI1: BioMAP Diversity Plus: BE3C Assay for Plasminogen activator inhibitor-1 (PAI1) Biomarker Activity (AID 2283037). The settings on record: primary human bronchial epithelial cells; actives raise or lower the signal. Put shortly:
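PAI-1 was measured by ELISA in human primary bronchial epithelial cultures 24 h after chemical dosing, with cytotoxicity checked by SRB total-protein staining in parallel cultures. Activity was fitted in both directions relative to DMSO.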

Read-out in assay [11]: Urokinase-type plasminogen activator receptor (uPAR), PLAUR (gene 5329)
Briefly: BSK_BE3C_uPAR: BioMAP Diversity Plus: BE3C Assay for Urokinase-type plasminogen activator receptor (uPAR) Biomarker Activity (AID 2283039).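 As to outcome: cells exposed to compound for one day before measurement.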 The settings on record: primary human bronchial epithelial cells; actives raise or lower the signal. The gist of the method:
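uPAR levels were measured by ELISA after 24 h compound treatment of primary human bronchial epithelial cells, fitted in both directions relative to DMSO. Parallel SRB staining served as the cytotoxicity read-out.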

Read-out in assay [12]: Interleukin-6 (IL6), IL6 (gene 3569)
Briefly: BSK_CASM3C_IL6: BioMAP Diversity Plus: CASM3C Assay for Interleukin-6 (IL6) Biomarker Activity for (AID 2283040). Particulars: primary human coronary artery smooth muscle cells; actives raise or lower the signal.

Read-out in assay [13]: Tissue plasminogen activator (tPA), PLAT (gene 5327)
Briefly: BSK_BE3C_tPA: BioMAP Diversity Plus: BE3C Assay for Tissue plasminogen activator (tPA) Biomarker Activity (AID 2283041).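 Also: tPA level quantified by ELISA one day after compound addition.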 The settings on record: primary human bronchial epithelial cells; actives raise or lower the signal. The gist of the method:
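tPA measured by ELISA 24 h after dosing human primary bronchial epithelial cells (BE3C system). Changes in either direction were fitted against DMSO. Parallel cultures were stained with SRB to flag overt cytotoxicity.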

Read-out in assay [14]: Interleukin-8 (IL8), CXCL8 (gene 3576)
Briefly: BSK_CASM3C_IL8: BioMAP Diversity Plus: CASM3C Assay for Interleukin-8 (IL8) Biomarker Activity (AID 2283042).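 Also: IL-8 protein level quantified by ELISA.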 The settings on record: primary human coronary artery smooth muscle cells; actives raise or lower the signal.

Read-out in assay [15]: Human Leukocyte Antigen - DR isotype (HLADR), HLA-DRA (gene 3122)
Briefly: BSK_CASM3C_HLADR: BioMAP Diversity Plus: CASM3C Assay for Human Leukocyte Antigen - DR isotype (HLADR) Biomarker Activity (AID 2283043).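 Also: cell-surface HLA-DR protein level quantified by ELISA.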 The settings on record: primary human coronary artery smooth muscle cells; actives raise or lower the signal.

Read-out in assay [16]: Macrophage colony-stimulating factor (MCSF), CSF1 (gene 1435)
Briefly: BSK_CASM3C_MCSF: BioMAP Diversity Plus: CASM3C Assay for Macrophage colony-stimulating factor (MCSF) Biomarker Activity (AID 2283044).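 Also: M-CSF protein amount quantified by ELISA after 24 h exposure.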 Particulars: primary human coronary artery smooth muscle cells; actives raise or lower the signal.

Read-out in assay [17]: Monocyte Chemoattractant Protein-1 (MCP1), CCL2 (gene 6347)
Briefly: BSK_CASM3C_MCP1: BioMAP Diversity Plus: CASM3C Assay for Monocyte Chemoattractant Protein-1 (MCP1) Biomarker Activity (AID 2283046).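 Also: MCP-1 level quantified by ELISA 24 h after dosing.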 The settings on record: primary human coronary artery smooth muscle cells; actives raise or lower the signal.

The nature of assay [18]: BSK_CASM3C_Proliferation: Cell Proliferation Assessment in the BioMAP Diversity Plus: CASM3C Assay (AID 2283047).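 Also: sulforhodamine B total protein stain as relative cell number at 560 nm; sub-confluent cells exposed 48 h before staining; fitted both ways against DMSO so gain or loss of cell number.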 The settings on record: primary human coronary artery smooth muscle cells.
Read-out in assay [19]: Monokine induced gamma interferon (MIG), CXCL9 (gene 4283)
Briefly: BSK_CASM3C_MIG: BioMAP Diversity Plus: CASM3C Assay for Monokine induced gamma interferon (MIG) Biomarker Activity (AID 2283048).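 Also: MIG protein level measured by ELISA.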 The settings on record: primary human coronary artery smooth muscle cells; actives raise or lower the signal.

Read-out in assay [20]: serum amyloid A (SAA), SAA1 (gene 6288)
Briefly: BSK_CASM3C_SAA: BioMAP Diversity Plus: CASM3C Assay for serum amyloid A (SAA) Biomarker Activity (AID 2283049).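 Also: SAA protein level quantified by ELISA.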 The settings on record: primary human coronary artery smooth muscle cells; actives raise or lower the signal.

Values joined by “and” are separate entries in the source; they are usually repeats but may differ in a detail not shown here. Equal values may be shown once. Active and inactive are the calls of the source. The calls were made as follows: active = hit-call score of the fitted dose curve at least 0.9, where 1 is the maximum; inactive = score below 0.9.

As usually defined, the AC50 is the concentration giving half of the maximal activity seen. For the compound `Oc1ccc(C2(c3ccc(O)cc3)c3ccccc3-c3ccccc32)cc1`, the AC50 in assay [1] is 3.01 µM (active) and 5.41 µM (active); in [2] it was 11.9 µM (active); in assay [3], 5.04 µM (active) and 5.03 µM (active); in assay [4], 5.01 µM (active) and 11.3 µM (active); in assay [5], 16.5 µM (active) and 14.4 µM (active); in assay [6], 33.9 µM (active) and 35.7 µM (active). Moreover, the AC50 in [7] was 6.91 µM (active) and 7.37 µM (active); in assay [8] it was 5.4 µM (active) and 3.97 µM (active); in assay [9] it was 5.44 µM (active) and 5.43 µM (active); in assay [10], 5.27 µM (active) and 5.31 µM (active); in assay [11], 5.37 µM (active) and 5.3 µM (active); in assay [12] it was 9.02 µM (active) and 4.73 µM (active). In addition, the AC50 was 27 µM (active) and 24.3 µM (active) in assay [14]; 3.97 µM (active) and 2.88 µM (active) in assay [15]; 11.1 µM (active) and 20 µM (active) in [16]; 20 µM (active) in [17]; 32.4 µM (active) and 32.9 µM (active) in [18]; 914 nM (active) and 799 nM (active) in [19]. In assay [20], the AC50 was 20 µM (active). The outcome in assay [13] was inactive.

Consider `O=c1[nH]c(Cl)c(Cl)cc1Cl`, for which the outcome in assay [1], in [2], in assay [3], in assay [4], in assay [5] and in assay [6] was inactive. The result in [7], in [8], in assay [9], in assay [10], in [11] and in assay [12] was inactive. Also, the outcome in assay [13], in assay [14], in assay [15], in [16], in [17] and in assay [18] was inactive. Further, the result in assay [19] and in assay [20] was inactive.

In the case of `CC(C)(C)C(O)C(Oc1ccc(-c2ccccc2)cc1)n1cncn1` (stereo not given), the AC50 is 29.7 µM (active) in assay [1]; 31.6 µM (active) in [2]; 31.8 µM (active) in assay [5]; 34.7 µM (active) in assay [6]; 31.5 µM (active) in assay [7]; 6.71 µM (active) in assay [8]. For the same compound, the AC50 was 5.39 µM (active) in [10]; 30.9 µM (active) in assay [12]; 31.3 µM (active) in [15]; 20 µM (active) in assay [16]; 29.2 µM (active) in [17]; 26.3 µM (active) in assay [18]. In addition, in assay [20], the AC50 was 20 µM (active). Moreover, the result in [3], in assay [4], in assay [9], in [11], in assay [13] and in assay [14] was inactive. In addition, the result in assay [19] was inactive.

As for `CC(C)(c1cc(Cl)c(O)c(Cl)c1)c1cc(Cl)c(O)c(Cl)c1`, the AC50 is 27.8 µM (active) in assay [1]; 29 µM (active) in assay [2]; 6.38 µM (active) in [3]; 20 µM (active) in [4]; 30.2 µM (active) in assay [5]; 6.9 µM (active) in assay [6]. Moreover, the AC50 in assay [7] was 30.1 µM (active); in assay [8], 7.58 µM (active); in assay [9], 7.45 µM (active); in [11], 5.31 µM (active); in assay [12], 36.4 µM (active); in assay [15] it was 27.9 µM (active). Moreover, the AC50 in [16] was 20 µM (active); in assay [17], 32.6 µM (active); in [18], 32.6 µM (active); in [19] it was 32.9 µM (active); in assay [20], 32.1 µM (active). Also, the outcome in assay [10], in [13] and in assay [14] was inactive.

Turning to `CCCCCCCCCCCC#N`, the half-maximal activity concentration (AC50) in assay [1] is 20.6 µM (active); in [2], 30.3 µM (active); in [5] it was 20.6 µM (active); in assay [6], 20.6 µM (active); in [7], 20.6 µM (active). Also, the outcome in assay [3], in assay [4], in assay [8], in assay [9], in assay [10] and in [11] was inactive. The outcome in assay [12], in assay [13], in assay [14], in [15], in assay [16] and in [17] was inactive. Moreover, the outcome in assay [18], in assay [19] and in [20] was inactive.
